Laboratory results taken from ChEMBL document CHEMBL4513216, “Probing the Open Global Health Chemical Diversity Library for Multistage-Active Starting Points for Next-Generation Antimalarials” (ACS Infect Dis, 2020).
The campaign covered roughly 69,000 compounds. About 8,600 (12%) showed an effect of 50% or more. Many of the other results were omitted from the sample, so strong results are more common in it than they were.

Test system: Plasmodium berghei
Experiment: Screen against P. berghei liver stage (PbLuc), transformed with Luciferase, at 10uM
Type: functional, HepG2
Conditions: tested at 10 uM

Compound	INHIBITION
CCN(CCNS(=O)(=O)N1CCOCC1)C(=O)OC(C)(C)C	41.3%
CN(C)c1nc(CNC(=O)N[C@H](CO)c2ccccc2)cs1	-42%
O=C1NC2(CCN(CC3CC3)CC2)CC1c1ccccc1 (centres undefined)	52.6%
CCOc1ccc(Cl)c(C(=O)NCCC(=O)Nc2ccncc2)n1	-0.44%
O=C(NC1CCCC1)O[C@H]1COCCN(c2nc3ccccc3s2)C1	85.1%
Cc1ccnc(NCCNC(=O)C2CC3(CCNCC3)CN2C)c1 (centres undefined)	-17.9%
COc1cccc(CNC(=O)c2cc(C)nc(N3CCCCC3)n2)c1	4.97%
CCc1nc(C2CCCN2C(=O)c2ccc3c(c2)nnn3CC)no1 (centres undefined)	2.61%
c1cncc(CN2CCc3ncnc(C4CCOC4)c3CC2)c1 (centres undefined)	30.7%
Cc1cc(C[C@@H]2CCC[C@H]2NCc2c[nH]nc2-c2ccccc2)on1	5.56%
CCn1ncc(Nc2[nH]cnc3nc(C)nc2-3)c1C	9%
COc1ncccc1C(=O)NCCn1cnc(C)cc1=O	-70.7%
Cc1nccc(C2CCCN(S(=O)(=O)N3CCOCC3)C2)n1 (centres undefined)	24.075%
O=C(N1CCC(Oc2ccncc2)CC1)C1(c2ccc(F)cc2)CC1	34.1%
Cc1cnccc1CCNC(=O)Nc1cnc(N(C)C)nc1	42.3%
Cc1noc(C)c1CN1CCCC1c1nnc2ccccn12 (centres undefined)	17.5%
CSc1ccsc1C(=O)NS(=O)(=O)c1cccc(C#N)c1	16.9%
Cc1cc(CNc2cccc(Cl)c2C)no1	16.165%
N#Cc1ccc(C(=O)N2CCC(Oc3ccc(C#N)cn3)CC2)cc1	32.2%
CNC(=O)C1CCN(C(=O)CCn2cccn2)CC1	62.8%
CN(C)C(=O)N1CC2(CCN(S(C)(=O)=O)CC2)c2ccccc21	-43.1%
CCC(NS(=O)(=O)c1ccc(C(=O)NC2CC2)cc1)c1cnn(C)c1 (centres undefined)	-10.1%

Compound	INHIBITION
N#Cc1ccsc1C(=O)N1CCCN(Cc2cscn2)CC1	-14%
CCOc1ccc(C(=O)CCC(=O)N(C)Cc2cnccn2)cc1C	40.6%
CC(C)COC(C)C(=O)NCc1ccccc1Cn1ccnc1 (centres undefined)	32.3%
Cc1ccc(N(C)[C@@H]2CC[C@@H]3CN(C(=O)CC4CCOCC4)C[C@@H]32)nn1	-16%
CC(C)(C)c1n[nH]c(C2CN(C(=O)c3cnc[nH]3)CCO2)n1 (centres undefined)	-42.1%
C[C@H](O)CNc1cc(-c2ccccc2)ncn1	26.3%
Cc1cc(C[C@@H]2CCC[C@H]2NCc2ccccc2F)on1	75.3%
CSc1nc2ncc3c(=O)n(C)ccc3n2n1	-3.73%
Clc1ccccc1CN1CCCC(c2nnc(-c3cnccn3)o2)C1 (centres undefined)	2.71%
CCn1ncc2c1CCCC2NCC1=Cc2ccccc2OC1 (centres undefined)	63.9%
NC(=O)c1ccc(OCC(=O)N2CCCC2c2ccc[nH]2)cc1 (centres undefined)	28.2%
OC(COCc1ccccc1Cl)CN1CCC(c2ccn[nH]2)CC1 (centres undefined)	48.2%
CCNC(=O)CNC(=O)c1ccn(S(=O)(=O)c2ccc(C)cc2)c1	2.69%
CC(C)c1noc(CS(=O)(=O)Cc2nc(C(C)C)no2)n1	34.2%
COc1cc(C(=O)NCC2(N(C)C)CCN(C)CC2)c2ccccc2n1	68.4%
O=C(CCc1nccs1)N1CCN(c2nccs2)CC1	-2.19%
CC(C)CNC(=O)c1ccc2c(c1)nc1n2CCN(Cc2ccco2)C1	18.4%
O=C(c1cnns1)N1CCN(Cc2ccc(F)cc2Cl)CC1	-18.2%
OCCOCc1n[nH]c2c1CN(Cc1ccccn1)C2	35.8%
CN1CCCC1c1cc2cccnc2n1Cc1ccc(F)cc1 (centres undefined)	30.85%
CC(C)N(C)CC(=O)Nc1ccc(-n2ccc(C(N)=O)n2)cc1	49.3%
Cc1cnn(CC(C)Nc2nc(C)cc(N(C)C)n2)c1 (centres undefined)	15.6%

Compound	INHIBITION
COCC1c2nnn(C)c2CCN1C(=O)COc1ccccc1OC (centres undefined)	53%
CCn1ncc2c1CCCC2NCc1cccc2c1OCO2 (centres undefined)	33.8%
CCS(=O)(=O)N1Cc2c(Cn3ccnc3)nn(C)c2C1	26.5%
Cc1ccc(CN2C[C@@H]3COC[C@@H](CC(=O)N4CCOCC4)[C@@H]3C2)s1	-3.52%
CCN1CCN(C(=O)c2cccc(CN3CCOCC3)c2)CC1	-14.8%
O=C(c1cccs1)N1CCCC(c2cc(C(F)F)n3ncnc3n2)C1 (centres undefined)	40%
Cc1cncc(C2CCN(C(=O)c3ccc(-n4cccn4)nc3)CC2)n1	-35.5%
CC(C)(C)N1CCN(C(=O)Nc2cc(C(F)(F)F)c[nH]c2=O)CC1	33.3%
O=C1CN(CC2CC2)Cc2nc(NCc3ccccc3)sc21	29.3%
COCCN(Cc1cnn(C)c1)CC1CCOC1 (centres undefined)	19.8%
CN(C)C(=O)CN1C(=O)CCC12CCN(Cc1cccs1)CC2	9.97%
O=C(CCC1CCCC1)N1CCC(c2ncc3c(n2)CCNC3)CC1	73.4%
CS(=O)(=O)N1CCOCC12CCN(Cc1ccc(F)cc1)CC2	57.3%
Cc1cc(CN2C[C@@H]3CC[C@H]2CN(Cc2c(C)noc2C)C3)ccc1F	-63.6%
Cc1c(-c2ccccc2)nc2c(c(C)c(C)n2CCN(C)C)c1N	-19.4%
N#CCCCN1CCCC1Cc1ccccc1 (centres undefined)	53.6%
CCn1nc(CC(C)C)cc1C(=O)NCCS(=O)(=O)N(C)C	7.25%
Cc1cc(Cc2cccc(C(F)(F)F)c2)cc(C2CCCNC2)n1 (centres undefined)	80.5%
Cn1cccc1C(=O)N1CCN(Cc2cccnc2)c2ncccc2C1	10.5%
CCN1CCC2(CC1)OCCN2C(=O)c1ccc(OC)c(Cl)c1	45%
CC(C)c1nc(CN2CCCN(c3nccs3)CC2)no1	25.4%
Cn1nc2c(cc1=O)CN(Cc1nc(-c3ccoc3)no1)CC2	-7.16%

Compound	INHIBITION
Cc1cccc(CNCc2ccc(NC(=O)NC(C)C)cc2)c1	47.1%
CN(C)Cc1ccccc1CN(C)c1ncnc2[nH]ccc12	52.2%
COc1c(CNC2CCc3ccccc32)c(C)nn1C (centres undefined)	-63.3%
CC(NC(=O)OC(C)(C)C)c1nnc(S(=O)(=O)Cc2ccccc2Cl)o1 (centres undefined)	21.5%
O=C([C@H]1C[C@H]2OCC[C@H]2N(C(=O)c2ccnnc2)C1)N1CCCCO1	19.5%
CC(C)Nc1ncnc2c1CCN(C(=O)NCc1cccnc1)CC2	-1.15%
CC(C)CSCCCNC(=O)C1CCOC1 (centres undefined)	33.7%
CCOc1ccc(CNC(=O)c2cnc(OC)nc2)cc1	52.7%
COCC1CN(Cc2ccc(OC)cc2)Cc2nnn(CC3CC3)c21 (centres undefined)	18.7%
Cc1cc(NC(=O)CN2CCc3c(nc(C(C)C)n3C)C2)on1	-21.2%
Cc1cccc(C2(O)CCN(C(=O)c3ccccn3)CC2)c1C	57.8%
CN(CCn1ccc2ccccc21)C(=O)Cc1nnn[nH]1	62.8%
COCc1nc(C(=O)NS(=O)(=O)c2ccc(C)c(C)c2)cs1	-1.7%
Cc1ccn(-c2ccnc(N3CCSCC3)n2)n1	30%
Cc1nnc(Nc2cccc(C3CCCN(Cc4ncc[nH]4)C3)n2)s1 (centres undefined)	62.9%
COCCN(Cc1cnn(C)c1)c1nc(C)nc2sccc12	-39.2%
O=C(NCCc1ccccn1)N1CCOC(c2ccccc2Cl)C1 (centres undefined)	-4.63%
O=C(NCC1CCC2(CCNCC2)CO1)c1cnccn1 (centres undefined)	73.3%
COc1ccc(C(=O)N2CCOCC2c2ccc(C)o2)cc1 (centres undefined)	68%
COc1cccc(C(=O)N2CCOCC2CN(C)C)c1OC (centres undefined)	7.44%
CNC(=O)CCC(=O)N1CCOC(c2ccc3cc(OC)ccc3c2)C1 (centres undefined)	78.15%
COc1ccc(NC(=O)c2cnc(N(C)C3CCCCC3)nc2N)cc1	35.7%

Compound	INHIBITION
Cc1ccccc1OC1CCN(CC(=O)Nc2c(C)nn(C)c2C)CC1	52.5%
COc1ccc(C(C)NCc2c[nH]nc2C)cc1OC (centres undefined)	-43%
Nc1nc2c(c(NCC(c3cccnc3)N3CCOCC3)n1)CCNC2 (centres undefined)	23.1%
Cc1noc(C)c1CN1CCC2(CC1)CC(Oc1cccnc1)C2	30.5%
Cc1noc(C)c1CNC(=O)N1CCCC(C)CC1 (centres undefined)	-30.6%
Cc1cnc(-c2nc(C3CCN(Cc4ccccc4Cl)CC3)no2)cn1	32.35%
CC(C)Nc1ncnc2c1CCN(C(=O)NCc1cccc(F)c1)CC2	51.2%
CC1CN(CC(=O)NCc2cccs2)CCN1c1nccs1 (centres undefined)	36.1%
COc1ccc(-n2ccc(C(=O)NCCN3CCC(C)CC3)n2)cc1	38.8%
Cc1nn(C)c2cnn(CC(=O)NCc3ccccc3F)c12	41.6%
CCn1nccc1CNC(=O)NC1CCCCC1	26.8%
COC1CCN(c2ccc(F)cc2CN(C)C(C)C(N)=O)CC1 (centres undefined)	7.3%
CS(=O)(=O)NCCC1CCCN(Cc2ccccc2F)C1 (centres undefined)	43.1%
Cc1nc2cc(O)nn2c(C)c1CCC(=O)N(C)Cc1ccccc1	-24.8%
CCc1cnc(N2CCC3(CC(=O)N(Cc4csc(C)n4)C3)C2)nc1 (centres undefined)	34.4%
O=C(c1cnccn1)N1CCN2C[C@H](Oc3cccnc3)C[C@H]2C1	15.6%
CC(=O)NCCOc1cccc(Br)c1	48.8%
COc1c[nH]c(C(=O)Nc2nc(C(C)(C)C)cs2)cc1=O	29.4%
Cn1cc(C(NCc2ccc(F)cc2)c2cccc(F)c2)cn1 (centres undefined)	15%
COCCCNC(=O)CN(C)C(C)c1nc(C(C)C)no1 (centres undefined)	59.3%
OC(COc1ccc(F)cc1)CN1CCC(c2ccn[nH]2)CC1 (centres undefined)	37.9%
